Source: PubChem BioAssay AID588850 (Sanford-Burnham Center for Chemical Genomics, 2011)
Among all 360,000 compounds or so, about 3,100 (0.86%) were called active. Only a selection was taken, and actives are over-represented in it overall. A number with no mark means an inactive call.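 How the source made its calls: active means at least 50% inhibition at 5 µM, scaled per plate between neutral and stimulator controls; inactive means the rest.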

Assay: inhibitors of PAF-induced NF-kB signaling, primary screen, cell-based, GFP fluorescence, uHTS (AID 588850);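 further: PAF is a Pseudomonas aeruginosa culture filtrate used as stimulus; plate controls were PAF-stimulated DMSO wells for no effect and unstimulated DMSO wells for full effect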
Details: KKLEB NF-kB-GFP reporter, GFP fluorescence overnight, at 5 µM, active compounds read high

| Structure (SMILES) | inhibition |
| --- | --- |
| CCCNC(=O)c1c(Cl)cnn1-c1ccc(C)cc1 | 9.5% |
| CC(C)c1ccc2c(c1)c(SC(C)(C)C)c(CC(C)(C)C(=O)O)n2Cc1ccc(Cl)cc1 | 63.4% (active) |
| O=C(Nc1nc(-c2ccncc2)cs1)C1COc2ccccc2O1 (stereo not given) | 53.8% (active) |
| O=c1[nH]c(/C=C/c2cccc(Br)c2)nc2ccccc12 | 20.4% |
| COc1ccc(N2CCN(S(=O)(=O)CCNC(=O)C34CC5CC(CC(C5)C3)C4)CC2)cc1 | -0.5% |
| COCOCCn1cc(CN2CCS(=O)(=O)N(Cc3ccc(-c4ccc(OC)cc4)cc3)C(CC(C)C)C2=O)nn1 (stereo not given) | -5% |
| CCCN1C(=O)C(Cc2nc3ccccc3c(=O)n2-c2ccccc2)c2cc(C)ccc21 (stereo not given) | -39% |
| Cc1ccc(N(CCC(=O)O)S(=O)(=O)c2cccc(C(F)(F)F)c2)cc1 | 11% |
| Cn1c(=O)c2c(n(Cc3ccccc3)c1=O)NC(=O)C2CC(=O)N1CCc2ccccc2C1 (stereo not given) | 18% |
| O=C(Nn1c(-c2ccc(Cl)cc2)nc2ccccc2c1=O)c1cccnc1Cl | 0.4% |
| COc1ccc(C(C(=O)NCc2ccccc2)N(Cc2cccs2)C(=O)c2cnccn2)cc1 (stereo not given) | -3.9% |
| COc1ccccc1-c1nnc2n1N=C(c1ccc(OC(F)F)c(OCC3CC3)c1)CS2 | 49.1% |
| CCOC(=O)c1c(C)[nH]c(C)c1C(=O)COC(=O)/C=C/c1cccc([N+](=O)[O-])c1 | -19.4% |
| Cn1c(C(=O)O)ccc1S(=O)(=O)N(Cc1ccccc1)Cc1ccccc1 | -3.7% |
| O=C(NC1(C(F)(F)F)N=C2SCCN2C1=O)c1ccco1 (stereo not given) | 3.6% |
| CC(=O)c1ccc(-c2cnc3c(NC=O)cc(-c4cccc(NS(C)(=O)=O)c4)cn23)cc1 | 74.7% (active) |
| Cc1ccc(-n2ncc3c2CC(C)(C)CC3NC(=O)Cc2c(C)noc2C)cc1 (stereo not given) | 28.3% |
| CC1CCCCC1NC(=O)Cn1cnc2c1c(=O)n(C)c(=O)n2C (stereo not given) | 3.3% |
| O=c1[nH]c(CCl)nc2cc(-c3ccc(Cl)cc3)sc12 | 7.1% |
| O=C(NCC(=O)N1CCN(c2ccccc2F)CC1)c1cccs1 | -14.2% |

| Structure (SMILES) | inhibition |
| --- | --- |
| CC(C)Cn1cnc2c1c(=O)n(CC(O)c1ccccc1)c(=O)n2CC(C)C (stereo not given) | 9% |
| C=CCSc1nsc(NC(=O)Nc2cccc(C(C)=O)c2)n1 | 86.3% (active) |
| CC1(C)CCSC(/C=C/c2ccccc2)=N1 | 55.9% (active) |
| O=C(Nc1nnc(S(=O)(=O)N2CCOCC2)s1)c1cccc(Br)c1 | 13% |
| CCCCc1nc(NCCN)c(C#N)c2c1CSC(C)(C)C2 | 2.5% |
| Cc1ccnc(NS(=O)(=O)c2ccc(NC(=O)c3oc4ccc(F)cc4c3C)cc2)n1 | 8.7% |
| O=C(c1ccc(Cl)c(S(=O)(=O)N2CCCCCC2)c1)N1CCN(c2ccc(O)cc2)CC1 | 2.4% |
| O=C(CCS(=O)(=O)c1ccccc1)Nc1nc2c(s1)CCCC2 | -2.5% |
| C=CCOc1ccccc1CNn1c(C)n[nH]c1=S | 5.7% |
| Cc1ccc(S(=O)(=O)Nc2ccc(F)c(S(=O)(=O)N3CCOCC3)c2)cc1 | -4.8% |
| COc1cc(OC)cc(C(=O)N[C@H](C(=O)NNC(=O)c2ccc(Br)cc2)C(C)C)c1 | -8.2% |
| Cc1ccccc1C(=O)Nc1cccc(-c2nnc(SCC(=O)O)n2C)c1 | 0.8% |
| Cc1cccc(NC(=O)c2ccc([N+](=O)[O-])o2)c1 | 59.4% (active) |
| O=C(Nc1ccc(C(=O)N2CCOCC2)cc1)Nc1cccc(C(F)(F)F)c1 | 55.4% (active) |
| Cc1ccc(Cn2c(C)c3cnn(CC(=O)NCCN4CCOCC4)c(=O)c3c2C)cc1 | -0.6% |
| Cc1ccc(NS(=O)(=O)c2ccc3c(c2)oc(=O)n3C)c(C)c1 | 21.8% |
| Cc1noc(C)c1S(=O)(=O)Nc1cc(C(F)(F)F)ccc1N1CCOCC1 | 2.4% |
| COCCCNC(=O)c1ccc(-c2c(C)noc2C)c2ccoc12 | -59% |
| Cc1cc(NC(=O)CN2C(=O)NC(C)(CCc3ccccc3)C2=O)no1 (stereo not given) | -2.5% |
| ONC(=Nc1ccc(Cl)cc1)c1ccccc1Cl | 9.7% |

| Structure (SMILES) | inhibition |
| --- | --- |
| O=C(CSc1ccccc1)Nc1ccc(C(=O)Nc2cccc(O)c2)cc1 | -12.7% |
| CC(C)CC1C(=O)N(Cc2cn(CC3CCCCC3)nn2)CCS(=O)(=O)N1Cc1ccc(-c2ccc(Cl)cc2)cc1 (stereo not given) | 55.8% (active) |
| O=C(O)C1CCCN(CCC=C(c2ccccc2)c2ccccc2)C1 (stereo not given) | 9.2% |
| CCS(=O)(=O)c1ccc(C(=O)NC)c(Cl)c1Cl | 4.1% |
| CC[C@]1(O)C[C@@H]2CN(CCc3c([nH]c4ccccc34)[C@@](C(=O)OC)(c3cc4c(cc3OC)N(C)[C@H]3[C@@](O)(C(=O)OC)[C@H](OC(C)=O)[C@]5(CC)C=CCN6CC[C@]43[C@@H]65)C2)C1 | 57.6% (active) |
| CCCCCn1c(=O)c(C(=O)OCC)c(Cl)c2ccccc21 | 9.9% |
| COC(=O)C1=C(C)NC(=O)/C1=C/c1ccc(CNS(=O)(=O)c2ccc(C)cc2)o1 | -6.4% |
| CCN(CC(=O)NCc1cccs1)C(=O)/C=C/c1ccc(C)cc1 | -8.4% |
| CN(C)CCN1CCN(c2cc(-c3cccc(Cl)c3)nc3ccnn23)CC1 | 7.8% |
| COc1ccc(NC(=S)SC)cc1OC | 59.7% (active) |
| COC(=O)/C=C\C(=O)Nc1cccc([N+](=O)[O-])c1 | 92.2% (active) |
| COCCCN(C(=O)Cn1ncc2c(=O)oc3ccc(C)cc3c21)C(C)c1ccncc1 (stereo not given) | 1.3% |
| COC(=O)c1c(C)[nH]c(C(=O)/C=C/c2ccc(Cl)cc2)c1C | 3.1% |
| COc1cc(/C=C/C(=O)O)cc(S(=O)(=O)Nc2ccccc2C(=O)NCCc2ccccc2)c1OC | -10.9% |
| CC1C(=O)Nc2ccccc2N1C(=O)c1c(F)cccc1F (stereo not given) | -2.1% |
| CCCCN(C)c1ccc([N+](=O)[O-])cc1 | -12.3% |
| O=C(NC(Nc1nc2ccc([N+](=O)[O-])cc2s1)(C(F)(F)F)C(F)(F)F)c1ccccc1 | 74.8% (active) |
| COc1cccc(C(NC(C)=O)c2nc(-c3ccccc3OC)cs2)c1 (stereo not given) | -4% |
| O=C(NCCCN1CCN(c2ccc(F)cc2)CC1)Nc1ccc([N+](=O)[O-])cc1 | -19.1% |
| CC1(C(=O)Nc2cccnc2)Cc2c(-c3ccccc3)ccnc2O1 (stereo not given) | 14.4% |
